Active and inactive are the calls of the source. Unless noted, how the calls were made is not given here.

Assay [1] can be described thus: HepG2 liver cancer cell viability effects, profiling panel, resazurin fluorescence, 24 h, PK04 Diversity Set (AID 1172). The following applies: higher = more signal. On the technique in general: The colour change of resazurin is a common sign of viable cells or microbes.
A short description of assay [2]: basal S. cerevisiae growth modulation, no modifier, primary screen, OD600, strain BY4716, 24 h, basal condition (AID 1173). Conditions: OD600, 24 h, higher = more signal, called active from +8 up or from −8 down.
A short description of assay [3]: MM1S myeloma cell viability, profiling panel, resazurin fluorescence, basal, 24 h, PK04 Diversity Set (AID 1174).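 Further: MM1S multiple myeloma cell line.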 The following applies: higher = more signal, called active from +8 up or from −8 down.
Assay [4] concerns the target Dihydroorotate dehydrogenase (quinone), mitochondrial (Plasmodium falciparum (isolate 3D7)) (UniProt Q08210). The experiment in a line: PfDHODH enzyme inhibitors, primary screen, biochemical, C-terminal His tag, absorbance 600 nm (AID 1175).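 Further: recombinant parasite enzyme with a five histidine tag at its C terminus.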 Conditions: DCIP absorbance 600 nm, higher = more signal, called active from +8 up or from −8 down.
Assay [5] in a line: P. aeruginosa biofilm formation inhibitors, primary screen, strain PAO1, LB-PBS medium, absorbance 600 nm (AID 1176). Conditions: P. aeruginosa PAO1 growth/biofilm, A600, 12 h; higher = more signal.
Assay [6] can be described thus: S. cerevisiae RM11-1a growth modifiers, primary screen, strain RM11-1a, OD600, basal, 24 h (AID 1177).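 Further: cultures grown under basal conditions with no added stressor.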 Conditions: OD600, 24 h, higher = more signal, called active from +8 up or from −8 down.
Assay [7] can be described thus: E. coli acrAB mutant growth effects, primary screen, E. coli filamentation inducers, strain DRC39, OD650, 24 h (AID 1178).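 Further: growth measured as culture turbidity by optical density at 650 nm.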 The following applies: higher = more signal, called active from +8 up or from −8 down.
Assay [8] is described as follows: E. coli acrAB mutant growth effects, primary screen, E. coli filamentation inducers, strain DRC39, OD650, 48 h (AID 1179).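 Further: screen aims at cell division blockers that make cells filament.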 Conditions: E. coli DRC39 delta-acrAB growth, higher = more signal, called active from +8 up or from −8 down.
Assay [9] in a line: RPMI8226 myeloma cell viability, profiling panel, resazurin fluorescence, basal, 24 h, PK04 Diversity Set (AID 1180).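 Further: RPMI8826 multiple myeloma cell line at 5000 cells per well.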 The following applies: higher = more signal.
Assay [10] addresses E3 ubiquitin-protein ligase XIAP (Homo sapiens) (UniProt P98170). The experiment in a line: XIAP binders, primary screen, biophysical, small-molecule microarray, fluorescence 635 nm (AID 1181).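 Further: score merges 667 nm emission and signal to noise over triplicate slides.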 The following applies: small-molecule microarray binding, higher = more signal.
Assay [11] relates to XIP peptide (Xip251-270) binding. The experiment in a line: small-molecule binders of XIP peptide, primary screen, biochemical, small-molecule microarray, fluorescence 635/667 nm, 0.1 µg/mL protein (AID 1182). The following applies: fluorescent protein binding, 635 nm, higher = more signal, called active from +8 up or from −8 down.
A further assay relates to XIP peptide (Xip251-270). The experiment in a line: small-molecule binders of XIP peptide, primary screen, biochemical, small-molecule microarray, fluorescence 635/667 nm, 0.5 µg/mL protein (AID 1183). The following applies: small-molecule microarray binding, fluorescence 635 nm; higher = more signal.
Assay [12] can be described thus: Plasmodium falciparum growth inhibition, primary screen, strain 3D7, DAPI fluorescence, 100 nL (AID 1184).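 Further: parasites grown inside human red blood cells in medium with human serum.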 Conditions: P. falciparum 3D7 growth, 3 d, higher = more signal.
Assay [13] concerns the target Homeobox protein Hox-A13 (Mus musculus) (UniProt Q62424). The experiment in a line: inhibitors of HoxA13-DNA binding, primary screen, biochemical, fluorescence polarization, labeled oligonucleotide (AID 1185). The following applies: 15 min, higher = more signal, called active from +8 up or from −8 down. (In fluorescence polarisation assays a small probe gives low polarisation when free and higher when bound to something large.)

The nature of assay [14]: inhibitors of hydroxyurea-induced Chk1 phosphorylation, primary screen, imaging, HeLa, phospho-Chk1 antibody, percent positive cells (AID 1186). Conditions: hydroxyurea-induced phospho-Chk1 immunofluorescence imaging, higher = more signal.
Assay [15] is described as follows: inhibitors of hydroxyurea-induced Chk1 phosphorylation, primary screen, imaging, HeLa, phospho-Chk1 nuclear intensity (AID 1187). Conditions: hydroxyurea-induced phospho-Chk1 immunofluorescence imaging, higher = more signal.

Chain of Homeobox protein Hox-A13 (Mus musculus) (Q62424 whole entry, looked up): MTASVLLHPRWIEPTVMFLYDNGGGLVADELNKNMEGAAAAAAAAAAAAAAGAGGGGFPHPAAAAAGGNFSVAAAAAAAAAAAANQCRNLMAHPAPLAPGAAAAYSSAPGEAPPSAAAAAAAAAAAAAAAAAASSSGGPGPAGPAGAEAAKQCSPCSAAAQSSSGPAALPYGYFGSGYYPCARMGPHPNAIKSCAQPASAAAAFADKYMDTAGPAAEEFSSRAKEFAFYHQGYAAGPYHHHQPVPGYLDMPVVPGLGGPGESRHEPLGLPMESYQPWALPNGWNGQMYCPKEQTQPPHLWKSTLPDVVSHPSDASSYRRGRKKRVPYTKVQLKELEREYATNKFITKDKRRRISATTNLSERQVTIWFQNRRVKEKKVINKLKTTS
Chain of Dihydroorotate dehydrogenase (quinone), mitochondrial (Plasmodium falciparum (isolate 3D7)) (Q08210 whole entry, looked up): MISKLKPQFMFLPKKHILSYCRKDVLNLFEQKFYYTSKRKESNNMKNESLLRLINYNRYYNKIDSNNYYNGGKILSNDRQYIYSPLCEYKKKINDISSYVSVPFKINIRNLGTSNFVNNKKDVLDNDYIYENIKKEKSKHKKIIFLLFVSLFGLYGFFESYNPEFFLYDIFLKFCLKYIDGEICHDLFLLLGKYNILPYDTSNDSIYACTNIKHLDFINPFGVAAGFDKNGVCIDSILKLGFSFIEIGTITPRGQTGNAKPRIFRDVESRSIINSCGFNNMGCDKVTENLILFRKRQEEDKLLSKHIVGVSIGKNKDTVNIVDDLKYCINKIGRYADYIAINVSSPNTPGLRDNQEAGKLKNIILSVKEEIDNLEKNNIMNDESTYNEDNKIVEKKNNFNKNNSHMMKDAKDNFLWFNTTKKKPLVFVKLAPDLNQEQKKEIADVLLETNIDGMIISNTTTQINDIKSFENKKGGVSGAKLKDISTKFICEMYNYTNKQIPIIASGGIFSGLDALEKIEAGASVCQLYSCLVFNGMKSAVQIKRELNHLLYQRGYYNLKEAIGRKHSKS
Chain of E3 ubiquitin-protein ligase XIAP (Homo sapiens) (P98170 whole entry, looked up): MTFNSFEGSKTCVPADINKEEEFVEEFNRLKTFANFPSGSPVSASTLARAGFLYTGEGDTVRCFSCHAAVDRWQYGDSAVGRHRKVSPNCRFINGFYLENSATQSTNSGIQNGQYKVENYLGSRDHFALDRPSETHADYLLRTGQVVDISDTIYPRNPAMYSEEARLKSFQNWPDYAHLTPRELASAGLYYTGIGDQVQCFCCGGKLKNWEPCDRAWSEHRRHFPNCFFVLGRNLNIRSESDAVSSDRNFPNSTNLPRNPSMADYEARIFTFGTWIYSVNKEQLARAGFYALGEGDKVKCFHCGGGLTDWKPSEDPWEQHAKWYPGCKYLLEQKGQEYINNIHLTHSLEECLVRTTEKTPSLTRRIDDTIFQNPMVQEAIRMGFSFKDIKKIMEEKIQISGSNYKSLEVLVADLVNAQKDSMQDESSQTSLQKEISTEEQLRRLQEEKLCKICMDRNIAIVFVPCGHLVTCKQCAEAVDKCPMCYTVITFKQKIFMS

In the case of `O=C1O[C@H](c2ccccc2)[C@H](c2ccccc2)N2[C@H]1[C@@H](C(=O)O)[C@]1(C(=O)Nc3ccc(C#CCCO)cc31)[C@H]2c1ccccc1OCCO`, the z-score in [1] was -0.732; in assay [2], -0.498 (inactive); in assay [3], 0.716 (inactive); in assay [5] it was 0.573 (inactive); in assay [6], 0.626 (inactive); in assay [7], -0.88 (inactive). Moreover, the z-score is -1.22 (inactive) in [8]; 1.5 in assay [9]; -1.08 in assay [12]; -6.55 (inactive) in assay [13]; 0.55 (inactive) in assay [14]; 0.175 (inactive) in assay [15]. In addition, the composite z-score is -0.408 (inactive) in assay [4], 0.177 in [10], 0.154 (inactive) in assay [11] and 0.736 in the assay on XIP peptide (Xip251-270).
Take `N#Cc1ccc(NN2C(C(O)c3ccc(Br)cc3)C=CC3C(=O)N(c4ccccc4)C(=O)C32)cc1` (centres undefined): the z-score in assay [1] was -1.3; in [2] it was -3.42 (inactive); in [3], -0.299 (inactive); in assay [5], 0.819 (inactive); in [6], -1.85 (inactive); in [7], 0.527 (inactive). Also, the z-score in assay [8] was 0.656 (inactive); in [9], -0.0706; in assay [12], 0.401; in assay [13], -3.13 (inactive); in assay [14] it was 0.0643 (inactive); in assay [15] it was 0.0338 (inactive). Moreover, the composite z-score was -1.03 (inactive) in [4], 0.179 in [10], 1.13 (inactive) in assay [11] and 0.529 in the assay with XIP peptide (Xip251-270).
For the molecule `COC(=O)C1(CC(C)C)C=C2C(=C(c3ccccc3)C(=O)C2C)CN1` (centres undefined), the z-score in assay [1] is -1.21; in assay [2] it was 0.397 (inactive); in assay [3], -2.14 (inactive); in assay [5] it was 0.647 (inactive); in assay [6] it was 0.168 (inactive); in [7], -0.33 (inactive). The z-score in assay [8] is 0.208 (inactive); in [9] it was -1.27; in [12] it was -0.104; in assay [13] it was -7.47 (inactive); in assay [14] it was -0.563 (inactive); in assay [15], -1.13 (inactive). The composite z-score in assay [4] was -1.58 (inactive); in assay [10] it was -0.0133; in assay [11], -0.213 (inactive); with XIP peptide (Xip251-270), 0.758.
For `CCCC=C(CCC)[C@@H](NC(=O)c1cccs1)c1ccc(C(=O)OC)cc1`, the z-score in assay [1] was 0.756; in assay [2], 1.07 (inactive); in assay [3], 0.645 (inactive); in assay [5], -0.94 (inactive); in assay [6] it was -0.27 (inactive); in [7], 0.204 (inactive). In addition, the z-score in assay [8] is -0.814 (inactive); in assay [9], 0.429; in assay [12], -0.417; in [13] it was -0.907 (inactive); in [14] it was -0.255 (inactive); in [15] it was -0.354 (inactive). Besides, the composite z-score in assay [4] is 0.519 (inactive); in assay [10], -0.031; in assay [11], -0.185 (inactive); in the assay on XIP peptide (Xip251-270), 0.285.
With `COc1cc(OC)c(C(O)C2C=CC3C(=O)N(Cc4ccccc4)C(=O)C3N2n2cnnc2)cc1Br` (centres undefined), the z-score in assay [1] is -0.797; in assay [2], -8.67 (active); in assay [3], -0.982 (inactive); in assay [5], -0.169 (inactive); in assay [6] it was -3.92 (inactive); in assay [7], -0.514 (inactive). The z-score is -0.905 (inactive) in [8]; -1.21 in [9]; -0.976 in assay [12]; 0.767 (inactive) in [13]; 0.0176 (inactive) in assay [14]; 0.301 (inactive) in assay [15]. Besides, the composite z-score in [4] was -0.552 (inactive); in [10] it was 0.197; in [11], 0.236 (inactive); in the assay with XIP peptide (Xip251-270), 0.0481.
With `CCCCC(CC)C(O)C1C=CC2C(=O)N(c3ccccc3)C(=O)C2N1Nc1ccc(C#N)cc1` (centres undefined), the z-score in assay [1] is -0.0318; in [2] it was -0.847 (inactive); in assay [3] it was -0.67 (inactive); in assay [5], 1.7 (inactive); in assay [6] it was 0.913 (inactive); in [7], 0.248 (inactive). Further, the z-score in assay [8] was 0.0706 (inactive); in assay [9], -0.661; in assay [12] it was 0.128; in assay [13] it was -1.83 (inactive); in assay [14] it was -0.185 (inactive); in assay [15], -0.153 (inactive). Moreover, the composite z-score in [4] was 0.215 (inactive); in [10], 0.212; in assay [11] it was 0.742 (inactive); in the assay with XIP peptide (Xip251-270) it was 0.784.
In the case of `CCOc1cc(C(O)C2C=CC3C(=O)NC(=O)C3N2Nc2ccc(Cl)cc2Cl)ccc1O` (centres undefined), the z-score in assay [1] is -1.37; in assay [2] it was 0.203 (inactive); in [3], -2.35 (inactive); in [5] it was 1.4 (inactive); in assay [6], 0.358 (inactive); in assay [7], -0.748 (inactive). Besides, the z-score in assay [8] was -0.75 (inactive); in [9], -1.68; in assay [12], 0.0361; in assay [13], -2.05 (inactive); in assay [14], 0.394 (inactive); in [15] it was 0.627 (inactive). Besides, the composite z-score is 0.0681 (inactive) in assay [4], 0.659 in assay [10], -0.736 (inactive) in assay [11] and 0.966 with XIP peptide (Xip251-270).
Turning to `OCCCC1=CC(c2ccc(CN3CCCC3)cc2)N(Cc2cc3c(cc2Br)OCO3)CC1` (centres undefined), the z-score in [1] is 0.195; in [2] it was -0.538 (inactive); in assay [3] it was 0.163 (inactive); in assay [5] it was 0.485 (inactive); in [6], 0.622 (inactive); in [7], 0.243 (inactive). Besides, the z-score in assay [8] is 0.149 (inactive); in assay [9] it was -0.343; in [12], -3.05; in [13], -2.68 (inactive); in assay [14] it was 0.905 (inactive); in [15], 0.629 (inactive). Besides, the composite z-score in assay [4] was 0.198 (inactive); in [10], -0.0513; in assay [11] it was -0.265 (inactive); in the assay with XIP peptide (Xip251-270), -0.3.
As to `CC(C)NC(=O)[C@@]1(c2ccc([N+](=O)[O-])cc2)CC(=O)N(C2CCCCC2)[C@@H]1c1ccc(CO)cc1`, the z-score in assay [1] is 1.2; in assay [2] it was 0.178 (inactive); in [3] it was 1.16 (inactive); in assay [5] it was -0.0249 (inactive); in assay [6], 0.852 (inactive); in assay [7], 0.389 (inactive). In addition, the z-score in assay [8] is 1.29 (inactive); in assay [9], 0.367; in assay [12], -0.385; in assay [13], -3.11 (inactive); in assay [14], 0.127 (inactive); in [15], 0.0865 (inactive). Moreover, the composite z-score in assay [4] is 1 (inactive); in [10] it was 0.112; in [11], 1.15 (inactive); with XIP peptide (Xip251-270), 0.786.
